# From PubChem BioAssay (Tox21)
# A number with no mark means an inactive call. Calls of active or inactive are those of the source. The call rests on the fitted dose curve; in most records, active means well fitted curve in the direction sought with a large enough effect in the repeat runs; inconclusive means weak or mixed curves; inactive means flat fitted curve, though single readings scatter.
# Assay: qHTS assay to test for compound auto fluorescence at 460 nm (blue) in HepG2 cell free culture (AID 720685)
# Settings: Cell-free culture medium, blue autofluorescence 405/460 nm; series mostly up to 91.3 µM
# Description: U.S. Tox21 Program National Center for Advancing Translational Sciences [NCATS] NIH Chemical Genomics Center [NCGC] U.S. Environmental Protection Agency [EPA] National Institutes of Environmental Health Sciences [NIEHS] National Toxicology Program [NTP] U.S. Food and Drug Administration [FDA] Tox21 Assay Overview: Compound auto fluorescence often interferes with screening of the compound library against various biological targets and signaling pathways. Some of these compounds may have fluorophoric properties. Such properties may interfere with the assay outputs resulting in false positives and/or negatives. To decrease such complications and ensure the compound activities are relevant in terms of biological response, the Tox21 10K compound library was screened for auto fluorescence. From the fluorophores used as reporter signals in our screening assays, the auto fluorescence equivalencies of compounds against three fluorophores have been evaluated: Triamterene, Fluorescein and Rose Bengal sodium for blue, green and red fluorescence, respectively. The fluorescence intensities were measured using Excitation/Emission wavelengths at 405/460nm, 485/535nm and 540/590nm for blue, green and red labels, respectively. This assay includes the blue fluorescence data.
# Tox21 Assay Protocol Summary: 5 uL of culture medium (MEM containing 10% FBS) per well was dispensed into black wall/clear bottom 1536-well plates using a Multidrop Combi Dispenser (ThermoFisher Scientific, Waltham, MA). After 23 nL compound or DMSO vehicle was transferred into assay plate by a pintool work station (Kalypsys, San Diego, CA), fluorescence intensities in the assay plates were measured by an Envision (PerkinElmer, Shelton, CT) plate reader using three labels for measuring blue, green and red fluorescence at […] 460, 535 and 590nm respectively.
# On the % scale 0 is the no-effect control and ±100 the full control effect.
Compound,outcome,"fluorescence, % of fluorescent control"
CCCCC(CC)COC(=O)c1c(Br)c(Br)c(Br)c(Br)c1C(=O)OCC(CC)CCCC (stereo not given),inactive,
CCc1ccccc1N,inactive,
COP(=O)(OC)OC(Br)C(Cl)(Cl)Br (stereo not given),inactive,
CN1C(=O)CN=C(c2ccccc2)c2cc([N+](=O)[O-])ccc21,inactive,
O=C(O)C(F)(F)C(F)(F)C(F)(F)C(F)(F)C(F)(F)F,inactive,
C=CCOC(=O)C(C)(C)OC(=O)c1cc(-n2c(=O)cc(C(F)(F)F)n(C)c2=O)ccc1Cl,inactive,
CCCN(CCOc1c(Cl)cc(Cl)cc1Cl)C(=O)n1ccnc1,inactive,
C[N+]1(CCF)[C@@H]2CC[C@H]1CC(OC(=O)C(O)(c1ccccc1)c1ccccc1)C2 (stereo not given in full),inactive,
C[N+](C)(C)CC1CO1 (stereo not given),inactive,
CN(C)C(=O)Nc1cccc(OC(=O)NC(C)(C)C)c1,inactive,
CC(Oc1cc(Cl)c(Cl)cc1Cl)C(=O)O (stereo not given),inactive,
C#C[C@]1(O)CC[C@H]2[C@@H]3CCC4=CC(=O)CCC4=C3C=C[C@@]21CC,inactive,
CC(C)(C)N(NC(=O)c1ccc(Cl)cc1)C(=O)c1ccccc1,inactive,
COC(=O)Cc1ccccc1,inactive,
CCCCCCCCCCCCN(C)C,inactive,
CCOP(=S)(OCC)SCSc1cc(Cl)ccc1Cl,inactive,
O=C(Cc1ccccc1)OCCc1ccccc1,inactive,
O=[N+]([O-])O[C@H]1CO[C@H]2[C@@H]1OC[C@H]2O[N+](=O)[O-],inactive,
CCCCCCCCCCCCN=C(N)N,,-0.0023% [at 3.72 µM]
CCC1(CCC(C)C)C(=O)NC(=O)NC1=O,inactive,

Compound,outcome,"fluorescence, % of fluorescent control"
O=[N+]([O-])/C=C/c1ccccc1,inactive,
CCOP(=S)(S)OCC,inactive,
CCCCCBr,inactive,
CNC(=O)Oc1cccc(N=CN(C)C)c1,inactive,
O=C(O)c1cc(Cl)ccc1Cl,inactive,
O=C(O)CCCOc1ccc(Cl)cc1Cl,inactive,
C[C@H]1O[C@H](OC2[C@@H](O)[C@@H](O)C(O)[C@H](O)[C@H]2O)[C@@H](N)C[C@@H]1N=C(N)C(=O)O (stereo not given in full),inactive,
CCC1(CC)C(=O)NC(=O)NC1=O,inactive,
Oc1cccc(Cl)c1,inactive,
O=C(O)C(O)C(O)C(=O)O (stereo not given),inactive,
CC(C)OC(=O)Cc1ccccc1,inactive,
CC(C)c1ccc(NC(=O)N(C)C)cc1,inactive,
C[Si](Cn1cncn1)(c1ccc(F)cc1)c1ccc(F)cc1,inactive,
C[C@H]1[C@@H]2Cc3ccc(O)cc3[C@@]1(C)CCN2C,inactive,
C1CS1,inactive,
CC[N+]1(CCOC(=O)C(O)(c2ccccc2)c2ccccc2)CCCCC1,inactive,
[Cl-].[Cl-].[Hg+2],inactive,
C=CCc1ccccc1O,inactive,
Cc1cccc(C)c1NC1=NCCCS1,inactive,
C[N+](C)(C)CCOC(=O)C(O)(c1ccccc1)c1ccccc1,inactive,
